Results filed as inconclusive are left out. Unmarked numbers belong to inactive results. Calls of active or inactive are those of the source. Unless noted, the call rests on the fitted dose curve.

A short description of test [1]: qHTS assay to identify small molecule agonists of the vitamin D receptor (VDR) signaling pathway - cell viability counter screen (AID 743224; active means well fitted cell-killing curve with a large enough effect in the repeat runs; further: series mostly up to about 63 µM; on the % scale 0 is the no-effect control and ±100 the full control effect; nearly all actives have a fitted effect of over 50% in size). The method in brief:
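Counter screen run in the same wells as the VDR-bla reporter assay: CellTiter-Glo luminescence, 30 min at room temperature, after 16 h compound treatment at 37C of cells pre-plated for 4 h.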

A short description of test [2]: qHTS assay to identify small molecule antagonists of the vitamin D receptor (VDR) signaling pathway - cell viability counter screen (AID 743225; active means well fitted cell-killing curve with a large enough effect in the repeat runs; further: on the % scale 0 is the no-effect control and ±100 the full control effect; nearly all actives have a fitted effect of over 50% in size). The method in brief: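 Viability counter screen run in the same wells as the beta-lactamase reporter assay: HEK 293T VDR-UAS-bla cells, 16 h compound exposure at 37C with 3 nM (final) 1-alpha,25-dihydroxyvitamin D3. CellTiter-Glo luminescence, 30 min, room temperature.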

Test [3] is described as follows: qHTS assay to identify small molecule agonists of the NFkB signaling pathway - cell viability counter screen (AID 1159515). Further: series mostly up to about 61 µM; on the % scale 0 is the no-effect control and ±100 the full control effect; nearly all actives have a fitted effect of over 55% in size. The method in brief: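 Read by CellTiter-Glo luminescence (30 min, room temperature) in the wells also used for the beta-lactamase FRET read. ME-180 NFkB-bla cells at 2,000 per well were plated overnight, then exposed to compound for 5 hr at 37 C.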

Test [4] is described as follows: qHTS assay to identify small molecule agonists of the endoplasmic reticulum stress response signaling pathway (AID 1159516; active means well fitted activation curve with a large enough effect in the signal ratio in the repeat runs, not every such curve was filed as active; the % refers to the signal ratio; further: on the % scale 0 is the no-effect control and ±100 the full control effect). Put shortly:
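Ratiometric FRET readout (405 nm excitation; 460 and 530 nm emission) of a beta-lactamase gene driven by the ER stress response element, after 2 hr substrate loading. HeLa ESRE-bla cells were seeded overnight and treated with compounds for only 5 hr at 37 C.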

A short description of test [5]: qHTS assay to identify small molecule agonists of the endoplasmic reticulum stress response signaling pathway - cell viability counter screen (AID 1159517). Further: series mostly up to about 61 µM; on the % scale 0 is the no-effect control and ±100 the full control effect; nearly all actives have a fitted effect of over 50% in size. Put shortly:
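After overnight attachment, ESRE-bla HeLa cells were treated with Tox21 library compounds for 5 hr. CellTiter-Glo luminescence, read 30 min post-addition at room temperature, reported viability.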

The nature of test [6]: qHTS assay to identify small molecule antagonists of the retinoid-related orphan receptor gamma (ROR-gamma) signaling pathway - cell viability counter screen (AID 1159520; active means well fitted cell-killing curve with a large enough effect in the repeat runs; further: on the % scale 0 is the no-effect control and ±100 the full control effect; nearly all actives have a fitted effect of over 50% in size). The method in brief:
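Cytotoxicity was read from cellular ATP (CellTiter-Glo luminescence) after 16 hr at 37 C with 1 uM doxycycline induction. The inducer was added 2 hr after compound transfer to Tet-on ROR gamma CHO cells.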

A short description of test [7]: qHTS assay to identify small molecule agonists of the AP-1 signaling pathway - cell viability counter screen (AID 1159525). Further: nearly all actives have a fitted effect of over 55% in size. Put shortly: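 Intracellular ATP by Cell Titer Glo luminescence (30 min, RT) in the same ME-180 AP-1-bla wells after the 5 h compound exposure at 37 °C. Normalised to tetra n-octyl ammonium bromide and DMSO controls.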
Test [8] in a line: qHTS assay to identify small molecule agonists of the AP-1 signaling pathway (AID 1159526). Further: potency means the concentration at half of the fitted maximal effect. On activation: on the % scale 0 is the no-effect control and ±100 the full control effect.
In test [9] the target is Retinoic acid receptor RXR-alpha (Homo sapiens) (UniProt P19793). Nature of the test: qHTS assay to identify small molecule agonists of the RXR signaling pathway (AID 1159527). Further: on the % scale 0 is the no-effect control and ±100 the full control effect; nearly all actives have a fitted effect of over 35% in size. Put shortly:
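Agonist mode; 9-cis retinoic acid positive control. HEK 293T UAS-bla reporter cells, 2% charcoal-stripped FBS, 16 hr compound exposure at 37 C/5% CO2. LiveBLAzer B/G FRET substrate 2 hr RT; ex 405, em 460/530 nm.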

Retinoic acid receptor RXR-alpha (Homo sapiens), sequence (P19793 whole entry, looked up): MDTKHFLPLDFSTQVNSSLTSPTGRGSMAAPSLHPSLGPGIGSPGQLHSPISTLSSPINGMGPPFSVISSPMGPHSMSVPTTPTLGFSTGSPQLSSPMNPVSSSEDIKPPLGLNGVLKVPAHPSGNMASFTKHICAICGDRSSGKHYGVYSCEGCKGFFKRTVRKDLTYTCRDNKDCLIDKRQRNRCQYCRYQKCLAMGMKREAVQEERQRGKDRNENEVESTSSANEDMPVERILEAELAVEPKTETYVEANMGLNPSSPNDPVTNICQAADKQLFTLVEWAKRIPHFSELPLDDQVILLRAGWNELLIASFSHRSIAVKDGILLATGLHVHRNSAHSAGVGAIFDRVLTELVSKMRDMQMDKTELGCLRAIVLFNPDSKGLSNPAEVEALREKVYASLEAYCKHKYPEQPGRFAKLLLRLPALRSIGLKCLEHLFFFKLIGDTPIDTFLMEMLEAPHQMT

`O=CC1CC=CCC1` (stereo not given): the Potency result in [1], in [2], in test [3], in [4], in test [5] and in [6] was “inactive” in each case. Moreover, the Potency result in [7], in [8] and in [9] was “inactive” throughout.
On to `COCC(C)OC(C)=O` (stereo not given), for which the Potency result in test [1], in [2], in [3], in test [4], in [5] and in test [6] was “inactive” throughout. Moreover, the Potency entry in test [7], in test [8] and in test [9] was “inactive” each time.
As for `Cc1cccc(C)c1NC(=O)CN(CC(=O)O)CC(=O)O`, the Potency result in [1], in test [2], in test [3], in [4], in test [5] and in test [6] was “inactive” each time. The Potency entry in [7], in test [8] and in test [9] was “inactive” throughout.
In the case of `CCNc1cc(O)ccc1C`, the Potency entry in test [1], in [2], in test [3], in [4], in test [5] and in test [6] was “inactive” throughout. Besides, the Potency entry in test [7], in test [8] and in test [9] was “inactive” throughout.
For `Nc1ccc([N+](=O)[O-])c(C(F)(F)F)c1`, the Potency entry in [1], in [2], in [3], in [4], in test [5] and in test [6] was “inactive” in each case. Further, the Potency entry in test [7], in test [8] and in test [9] was “inactive” throughout.
With `C=C1[C@H]2CC[C@@H]3[C@H]2C(C)(C)CCC[C@]13C`, the Potency result in test [1], in test [2], in test [3], in [4], in [5] and in test [6] was “inactive” throughout. Also, the Potency result in test [7], in test [8] and in test [9] was “inactive” in each case.
With `CC(=O)[O][Al][O]C(C)=O`, the Potency result in [1], in test [2], in [3], in test [4], in test [5] and in test [6] was “inactive” throughout. Moreover, the Potency result in test [7] and in test [8] was “inactive” in each case.
For `C[N+]1(C)CCC(OC(=O)C(O)(c2ccccc2)C2CCCC2)C1` (stereo not given), the Potency result in test [1], in test [2], in test [3], in test [4], in test [5] and in test [6] was “inactive” in each case. Besides, the Potency result in test [7] and in [8] was “inactive” in each case.
Take `C[C@H]1C[C@H]2[C@@H]3CCC4=CC(=O)C=C[C@]4(C)[C@@]3(Cl)[C@@H](O)C[C@]2(C)[C@@]1(O)C(=O)CO`: the Potency result in test [1], in [2], in test [3], in [4], in [5] and in test [6] was “inactive” in each case. Besides, the Potency entry in [7] and in test [8] was “inactive” each time.
For the compound `CCN(CC)CCOC(=O)C(Cc1cccc2ccccc12)CC1CCCO1` (stereo not given), the Potency result in test [1], in [2], in test [3], in [4], in test [5] and in test [6] was “inactive” throughout. In addition, the Potency result in test [7] was “inactive”. For the same compound, in test [8], the Potency was 21.3 µM (active).
For the compound `CCOc1ccc(N=Nc2ccc(/C=C/c3ccc(N=Nc4ccc(OCC)cc4)cc3S(=O)(=O)O)c(S(=O)(=O)O)c2)cc1`, the Potency entry in [1], in test [2], in test [3], in [4], in test [5] and in [6] was “inactive” each time. The Potency result in test [7] and in [8] was “inactive” in each case.
`Nc1c(CC(=O)O)cccc1C(=O)c1ccc(Br)cc1`: the Potency result in test [1], in [2], in [3], in test [4], in test [5] and in [6] was “inactive” each time. For the same compound, the Potency entry in test [7] and in test [8] was “inactive” throughout.
Consider `CCc1cc(C2=C(C(=O)O)N(c3ccccc3C(F)(F)F)S(=O)(=O)c3ccccc32)cc2c1OCO2`, for which the Potency entry in test [2], in test [3], in [4], in test [5], in test [6] and in [7] was “inactive” each time. In [8], the Potency entry is “inactive”.
For the compound `O=C1c2ccccc2S(=O)(=O)N1CCCCN1CCN(c2ncccn2)CC1`, the Potency entry in test [1], in [3], in [4], in [5], in test [6] and in test [7] was “inactive” throughout. The Potency result in [8] was “inactive”.
`COc1cccc(N(C)C(=S)Oc2ccc3c(c2)CCCC3)n1`: the Potency result in [1], in [2], in [3], in test [4], in [5] and in test [6] was “inactive” each time. Further, the Potency entry in test [7] and in test [8] was “inactive” in each case.
For the compound `NCC(=O)O`, the Potency result in [1], in [2], in [3], in [4] and in test [5] was “inactive” each time. In addition, the activity, negative = cytotoxicity in test [6] was -1.28% [at 19 µM]. Further, in [7], the viability change, negative = cytotoxic is -1.65% [at 15.8 µM]. Further, the activation in test [8] was -0.769% [at 15.8 µM]; in test [9], -2.92% [at 15.8 µM].
As to `C=CCOC(=O)CCC1CCCCC1`, the Potency entry in test [1], in test [2], in test [3], in test [4], in [5] and in test [6] was “inactive” each time. Further, the Potency result in [7] and in test [8] was “inactive” throughout.
Consider `C=C(C)C(=O)OCCO`, for which the Potency entry in test [1], in test [2], in test [3], in test [4], in [5] and in [6] was “inactive” throughout. For the same compound, the Potency entry in test [7], in test [8] and in [9] was “inactive” in each case.

The values above are taken from PubChem BioAssay (Tox21).
